Assay outcomes (PubChem)
Shown are actives, neighbours in structure and some others; about 21% of the full set was active somewhere.
DT40 TDP1 CPT = qHTS for Inhibitors of human tyrosyl-DNA phosphodiesterase 1 (TDP1): qHTS in cells in presence of CPT; chicken DT40 Tdp1-/-;hTDP1 cells + 20 nM CPT, ATP luminescence, 48 h; Potency, µM (series often up to 46.2 µM), for inactives: at the highest dose activity change, negative = growth inhibition, actives largely listed as inhibitors; hit rate 12% among 420,000; also: potency is read from the fitted curve at half-maximal effect; % is scaled to controls: 0 for no effect and ±100 for the full control effect; nearly all actives have a fitted effect of over 55% in size
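Chicken DT40 Tdp1-/- cells stably complemented with human TDP1 were seeded at 400 cells/well in medium containing 20 nM camptothecin, exposed to pin-transferred compounds, and grown at 37 °C for at least 48 hr. Viability was read as ATP luminescence.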
DT40 TDP1 no CPT = qHTS for Inhibitors of human tyrosyl-DNA phosphodiesterase 1 (TDP1): qHTS in cells in absence of CPT. hit rate 15% among 420,000. Potency, µM (titrated, usually from 46.2 µM), without a hit: at the top dose activity change, negative = growth inhibition, actives largely listed as inhibitors. DT40 Tdp1-/- hTDP1 cells, no CPT, ATP luminescence, 48 h; also: potency is read from the fitted curve at half-maximal effect; % is scaled to controls: 0 for no effect and ±100 for the full control effect; nearly all actives have a fitted effect of over 55% in size
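Chicken DT40 Tdp1-/- cells stably complemented with human TDP1 were seeded at 400 cells/well with DMSO in place of 20 nM camptothecin. After compound pinning, cells grew at least 48 hr at 37 °C; viability read by CellTiter-Glo luminescence.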
IL1B secr inh = qHTS for Inhibitors of Inflammasome Signaling: IL-1-beta AlphaLISA Primary Screen | THP-1 LPS/ATP IL-1B secretion, AlphaLISA, 16 h; stronger effect = lower value | activity change, % at 57.5 µM | hit rate 4.7% among 360,000; in the data active = activity change below about -50%; inconclusive = mostly about -30% to -49%; also: % is scaled to controls: 0 for no effect and ±100 for the full control effect
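Secreted IL-1B measured by AlphaLISA bead assay after 16 h compound exposure of THP-1 cells; compounds (final up to 57.5 uM) added 1 h before LPS (250 ng/mL) and ATP (1.25 mM) stimulation; lower signal means less secretion.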
ClpP mod = qHTS Assay for Activators of ClpP; purified B. subtilis ClpP, FRET peptide cleavage, 20 min; Potency, µM (top dose mostly 57.5 µM), for inactives: top-dose activity change, negative = active; hit rate 1.9% among 340,000; active = well fitted falling curve with a large enough effect; inconclusive = small, poorly fitted or top-dose-only effect; inactive = no such curve, though single readings can be large or run the other way; also: potency is read from the fitted curve at half-maximal effect; the source files actives as falling curves though it sought activators and does not explain the sign; nearly all actives have a fitted effect of over 65% in size
Target sequence (P80244 whole entry, looked up): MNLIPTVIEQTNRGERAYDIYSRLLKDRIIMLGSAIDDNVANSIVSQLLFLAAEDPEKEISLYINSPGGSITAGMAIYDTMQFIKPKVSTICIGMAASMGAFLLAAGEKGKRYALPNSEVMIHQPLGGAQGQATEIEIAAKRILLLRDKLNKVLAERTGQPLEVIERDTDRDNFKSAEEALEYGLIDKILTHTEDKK
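Buffer: 100 mM Tris/HCl pH8, 100 mM KCl, 0.05% low protease BSA, 2.5% glycerol, 0.01% Tween-20. ClpP 10 microg/mL final; 20 min RT; delta FRET normalized to ADEP and DMSO controls.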
D3 ag = qHTS of D3 Dopamine Receptor Agonist: qHTS; D(3) dopamine receptor (Homo sapiens), P35462; D3R DiscoveRx beta-arrestin cells, luminescence, 90 min; max activation, %; hit rate 0.58% among 410,000; in the data active = max activation above about 30%; also: 0% is about no effect
Target sequence (P35462 whole entry, looked up): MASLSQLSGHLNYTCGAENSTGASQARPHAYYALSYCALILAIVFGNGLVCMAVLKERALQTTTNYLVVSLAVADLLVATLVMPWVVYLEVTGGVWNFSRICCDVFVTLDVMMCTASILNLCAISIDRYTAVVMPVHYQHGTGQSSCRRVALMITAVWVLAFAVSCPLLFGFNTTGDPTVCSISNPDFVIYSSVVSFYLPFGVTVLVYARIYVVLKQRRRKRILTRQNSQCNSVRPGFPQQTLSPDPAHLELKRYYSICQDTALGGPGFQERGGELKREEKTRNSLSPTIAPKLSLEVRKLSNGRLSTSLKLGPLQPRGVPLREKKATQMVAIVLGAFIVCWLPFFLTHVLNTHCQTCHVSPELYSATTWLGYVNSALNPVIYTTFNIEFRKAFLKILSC
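Cells at 1500/well, incubated overnight, then treated with pinned compounds (dopamine as control) for 90 min at 37 degrees C. DiscoveRx reagent added for 30 - 60 minutes at room temperature; luminescence read.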
DRD3 antagonist = qHTS of D3 Dopamine Receptor Antagonist: qHTS. D(3) dopamine receptor (Homo sapiens), P35462. D3R cells, DiscoveRx beta-arrestin luminescence, antagonist mode; stronger effect = lower value. max response, negative = inhibition, %. hit rate 2.5% among 360,000; in the data active = max response below about -50%; inconclusive = no clear call, values can overlap the other calls; also: % is scaled to controls: 0 for no effect and ±100 for the full control effect
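Cells expressing the human receptor were seeded at 1500 cells/well, incubated overnight at 37 degrees C in 5% CO2, then exposed to library compounds with dopamine controls for 90 minutes at 37 degrees C before luminescent detection.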
Numbers without * were called inactive; ? = inconclusive; . = no result given. Unless noted, calls follow the shape of the dose curve; as a rule, active = well fitted inhibition curve with a large enough effect; inconclusive = small, poorly fitted or top-dose-only effect; inactive = flat fitted curve, though single readings scatter.

SMILES | DT40 TDP1 CPT | DT40 TDP1 no CPT | IL1B secr inh | ClpP mod | D3 ag | DRD3 antagonist
Cc1ccc2cc(CN(CC3CCCO3)S(=O)(=O)c3cccc4nsnc34)c(=O)[nH]c2c1 (configuration not stated) | ? | 18µM* | 2 | 0% | 23 | 27
CCCNC(=O)Cn1nc(C)c2c(C)n(-c3ccccc3)nc2c1=O | -8% | -4% | . | -7% | -22 | .
O=c1oc2ccc(Br)cc2cc1S(=O)(=O)c1ccc(F)cc1 | -4% | -112% | -78* | 1% | -1 | 7
CCc1sc(C(=O)N2CCN(c3ccc(F)cc3)CC2)cc1C | ? | 15µM* | 4 | . | -8 | -3
Cc1ccc(-c2nn(-c3ccccc3)cc2C=C2SC(=S)N(CCS(=O)(=O)O)C2=O)cc1 | -23% | ? | -3 | -2% | -8 | ?
COC(=O)CNc1cccc(C(F)(F)F)c1 | 10% | -11% | 9 | -3% | -7 | -21
Clc1ccccc1Sc1ccc(-c2ccccn2)s1 | 18% | -4% | -8 | -1% | -9 | -13
O=C1Nc2ccccc2Oc2cc(Oc3ccccc3)ccc21 | ? | ? | . | 4% | 8 | .
Cc1nn(C)cc1/C=N/NC(=O)CSc1ccccn1 | 8% | 1% | 5 | 1% | 6 | 2
CCOc1ccc(OCCC(=O)OCC(=O)N2CCN(S(=O)(=O)c3ccc(C)cc3C)CC2)cc1 | ? | -20% | -9 | 0% | -17 | ?
COc1ccc(C(=O)N2c3ccccc3C=CC2C#N)cc1 (configuration not stated) | -23% | ? | 33 | . | -5 | -6
COc1ccc2c(c1)c1c(c(=O)n(-c3cccc(C)c3)c(=O)n1CC(=O)N1CCCC1)n2C | ? | ? | . | 4% | -6 | .
CCOc1c(Br)cc(/C=C2\N=C(C)OC2=O)cc1Br | 21µM* | ? | -1 | -3% | 3 | 6
CCC1CCCCN1C(=O)CCNC(=O)Cn1cnc2ccccc2c1=O (configuration not stated) | 0% | -4% | 12 | -1% | -6 | -9
Cc1ccc(-n2nc(CO)c(C(=O)NCCCCc3ccccc3)n2)cc1 | -25% | ? | . | 10µM* | -7 | .
COc1cccc(CNc2nc3cc(-c4cccc(Cl)c4)sc3c(=O)n2C)c1OC | ? | ? | -20 | ? | -3 | 7
CCOC(=O)N=Nc1c(O)n(Cc2ccccc2)c2ccccc12 | ? | ? | -2 | 0% | 1 | 19
COc1ccc2c(Sc3ccccc3)c(C(=O)NCCN(C)C)[nH]c2c1 | ? | ? | . | -3% | -15 | .
COc1ccccc1Nc1nn2c(=O)c3ccc(C(=O)N4CCC(C)CC4)cc3nc2s1 | 23µM* | 18µM* | -5 | -3% | 2 | 16
Cc1cccc(C(=O)NC2CC3CCCC(C2)N3Cc2ccccc2)c1 (configuration not stated) | -8% | -9% | -16 | . | -30 | -112*
COc1ccc(-n2cc(CN(C)C(C)c3ccncn3)c(-c3cccc(F)c3)n2)cc1 (configuration not stated) | ? | ? | -51* | -9% | -9 | 49
O=C(O)CCNC(=O)c1ccc(N=Nc2ccc(O)c(C(=O)O)c2)cc1 | -24% | 2% | . | . | -5 | .
Cc1cn2nc(N)c3ccccc3c2n1 | 1% | 18% | 5 | 28µM* | 5 | 17
Cc1ccc(C(=O)CCS(=O)(=O)c2ccc(Cl)cc2)cc1 | 2.9µM* | 2.9µM* | 0 | 1% | -8 | ?
COc1ccc(C)cc1NC(=O)C1CCN(S(=O)(=O)c2ccc3[nH]c4c(c3c2)CCCCC4)CC1 | -25% | ? | . | ? | 1 | .
SMILES | DT40 TDP1 CPT | DT40 TDP1 no CPT | IL1B secr inh | ClpP mod | D3 ag | DRD3 antagonist
CC1(Oc2ccc3ccccc3c2)CCN(Cc2cccn2-c2nccs2)C1 (configuration not stated) | 29µM* | 23µM* | -18 | -4% | -5 | 0
CCOCCCNC(=O)c1cc(Nc2ccc(OC)cc2OC)nc2ccccc12 | ? | -20% | 2 | 1% | 1 | 26
COc1ccc(-n2cc(-c3ccccc3)c3c(NCCOCCO)ncnc32)cc1 | ? | ? | -19 | -15% | 7 | 0
COc1ccc(-c2nc(CN3CCN(Cc4cccc(F)c4)CC3)c(C)o2)cc1 | ? | ? | ? | . | -9 | -20
O=c1cc(-c2ccccc2)nc(SCc2ccccc2F)[nH]1 | 1% | 6% | 0 | 0% | 1 | 5
CCOC(=O)[C@H]1[C@H]2COc3ccc(C)cc3[C@@H]2N2C(=O)c3cc(Br)ccc3NC(=O)[C@@]12C | ? | ? | -2 | -2% | -1 | -1
CCc1nc2ccc(C(=O)NCCCn3ccnc3)cn2c1N(C)C(=O)C1CCCCC1 | -7% | -10% | -13 | -3% | -9 | -19
CC(C)=C1CCC(C)CC1=NNC(N)=S (configuration not stated) | ? | 21µM* | ? | 2% | -11 | ?
CCOC(=O)[C@H]1[C@H]2COc3cc(OC)ccc3[C@@H]2N2C(=O)N(c3cccc(Cl)c3)C(=O)[C@@]12C | ? | 29µM* | -2 | -5% | 3 | -8
Cn1c(=O)c2c(nc(Br)n2Cc2nnc(N)s2)n(C)c1=O | 14% | 11% | -14 | . | 9 | 19
COc1ccc(S(=O)(=O)NNS(=O)(=O)c2ccc(OC)c(OC)c2)cc1OC | -12% | -17% | 29 | 0% | -7 | ?
COc1ccc(-n2cc(CNCCCn3ccnc3)c(-c3ccccc3Cl)n2)cc1 | ? | ? | 0 | -1% | -3 | ?
CCCCOc1ccc(S(=O)(=O)Nc2cc(OC)ccc2OC)cc1 | ? | 16µM* | -75* | 0% | -35 | ?
O=C(NCc1cccnc1)c1nn(-c2ccc(Cl)cc2)nc1CO | -17% | ? | . | 28µM* | 9 | .
